# Pf growth 96h = P. falciparum growth inhibition at 96 hour, primary screen for plastid delayed-death inhibitors. P. falciparum luciferase reporter growth, 96 h. Potency, µM (series often up to 28.7 µM), without a hit: at the highest dose activity change, negative = inhibition, most hits filed as inhibitors. 6.9% of 320,000 active. AID 504834; note: potency is the fitted concentration of half-maximal effect; % is set by controls: 0 for no effect and ±100 for the full control effect
#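 Plates of compound plus infected erythrocytes (2% hematocrit, 0.05% parasitemia final) incubate 96 hours, 37 C, 5% CO2. Detection reagent added; reduced luminescence from the parasites' luciferase reporter flags inhibition.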
# Giardia FBPA inh = Giardia lamblia aldolase inhibition; purified Giardia FBPA; Potency, µM (highest dose often 59.6 µM), without a hit: at the top dose activity, negative = inhibition, actives largely listed as inhibitors; 0.71% of 290,000 active; AID 2451; note: potency is the fitted concentration of half-maximal effect; % is set by controls: 0 for no effect and ±100 for the full control effect; nearly all actives have a fitted effect of over 55% in size
# Target sequence (A8B2U2 whole entry, looked up): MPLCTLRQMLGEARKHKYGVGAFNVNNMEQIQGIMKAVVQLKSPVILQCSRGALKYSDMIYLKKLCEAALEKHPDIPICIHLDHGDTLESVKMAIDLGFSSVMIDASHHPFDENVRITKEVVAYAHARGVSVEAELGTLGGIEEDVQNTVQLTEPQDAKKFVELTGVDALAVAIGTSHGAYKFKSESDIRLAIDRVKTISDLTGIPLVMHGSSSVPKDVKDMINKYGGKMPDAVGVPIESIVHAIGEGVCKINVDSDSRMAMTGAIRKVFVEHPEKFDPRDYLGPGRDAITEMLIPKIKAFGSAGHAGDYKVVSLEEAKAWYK
#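 Giardia FBPA (40 nM reagent) was preincubated 10 min at RT with compound (up to 57.5 uM final), then substrate plus GAPDH/TPI/NAD/arsenate coupling system with diaphorase/resazurin was added; resorufin fluorescence (525/598 nm) was read after 20 min.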
# NS1 function inh = blocks influenza NS1 protein function. Potency, µM (top dose mostly 46.1 µM), without a hit: at the top dose activity, positive = more growth. 0.4% of 270,000 active. AID 2326; calls by dose curve; note: potency is the fitted concentration of half-maximal effect; actives are rising curves; nearly all actives have a fitted effect of over 50% in size
#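 In this qHTS, NS1 from influenza A is expressed in budding yeast, where it slows growth. Cells are switched from glucose to 2% galactose medium (pH 6.0, -URA), treated with compound, and growth recovery is read at OD600.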
# Shiga toxin inh = Shiga toxin inhibition; Vero cells, Shiga toxin protein synthesis inhibition reporter; inhibition, % at 38.7 µM; 9.2% of 290,000 active; AID 2315; in the data active = inhibition mostly above about 28%, no sharp cut-off; inactive = mostly below about 43%; note: 0% is about no effect
# Pf growth 48h = inhibits P. falciparum growth in the first generation, 48 h; P. falciparum luciferase growth in erythrocytes, 48 h; Potency, µM (series often up to 28.7 µM), for the others: top-dose activity change, negative = inhibition, hits mostly inhibitors; 5.9% of 310,000 active; AID 504832; note: potency is the fitted concentration of half-maximal effect; % is set by controls: 0 for no effect and ±100 for the full control effect
#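 Here the parasites carry a stable luciferase gene and grow inside erythrocytes in Albumax-based RPMI medium with compound for one erythrocytic cycle. Activity is scored as loss of luminescent signal.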
# Cycloheximide cs = affects cycloheximide protein synthesis inhibition readout, counter-screen. cell reporter, cycloheximide protein synthesis inhibition counterscreen. max response, %. AID 2314. 12% of 300,000 active; in the data active = max response mostly above about 13%, no sharp cut-off; inactive = mostly below about 14%; note: read at 38.3 µM for the half of the compounds with a filed dose; 0% is about no effect
# * = called active by the depositor; i = inactive; ? = inconclusive; nt = no result given; [ ] = remark or other dose. Sampled rows, rich in hits. Any-hit rate of the full collection: about 21%. Unless noted, calls come from the whole dose curve; as a rule, active = well fitted curve in the direction sought with a large enough effect; inconclusive = small, poorly fitted or top-dose-only effect, or another doubt; inactive = no such curve, though single readings can be large; an effect the other way counts as inactive or inconclusive.
SMILES,Pf growth 96h,Giardia FBPA inh,NS1 function inh,Shiga toxin inh,Pf growth 48h,Cycloheximide cs
COc1ccc(-n2cnnc2SCC(=O)Nc2cc(S(=O)(=O)N3CCCCC3)ccc2C)cc1,?,?,7.7%,-3.0,-22.7%,-3.2
CCN(CC(=O)O)S(=O)(=O)c1cc(Cl)ccc1Cl,13.1µM*,9.6%,5.3%,-2.0,7.0%,-1.8
COc1ccc(-c2cc(C(=O)NC3CCCCC3)no2)cc1OC,3.8%,-8.9%,0.0%,3.5,8.9%,-3.1
Cc1ccc(CN2CCN(Cc3ccon3)CC2CCO)cc1 (configuration not stated),10.4µM*,2.3%,2.8%,-24.1,-2.3%,-3.9
CC(=O)c1ccc2c3c(cccc13)C(=O)N(CCc1ccccc1)C2=O,-18.4%,-4.8%,?,48.6*,35.5%,31.8*
CNc1ncnc2ccc(-c3ccccc3C#N)cc12,nt,-19.6%,nt,nt,nt,nt
COc1ccc2cnoc(=O)c2c1OC,nt,-1.9%,nt,nt,nt,nt
O=C(O)C/C(=C\c1cc(Cl)c2c(c1)OCO2)c1nc2ccccc2s1,26.4%,nt,4.9%,3.9,35.7%,-2.3
CCOC(=O)CC1C(=O)NCCN1C(=O)c1c(Cl)cccc1Cl (configuration not stated),25.1%,3.2%,1.2%,-4.8,nt,-2.2
COc1cc(NC(=O)CSc2cc(C)c3cc(C)cc(C)c3n2)c(C(=O)O)cc1OC,?,28.7%,-64.0%,2.4,0.0%,4.7
c1ccn2cc(CSC3=NCCS3)nc2c1,22.9%,-9.8%,7.5%,121.1*,nt,28.7*
CC(=O)Nc1cccc(NC(=O)Cc2ccc3ccccc3c2)c1,?,6.0%,21.0%,3.2,5.1%,13.1
COC(=O)c1ccccc1NC(=O)C(=O)NCc1ccncc1,?,10.7%,0.1%,2.6,-6.6%,-1.6
CCn1c2ccccc2c2cc(/C=N/NC(=O)c3cccc(C)c3)ccc21,27.9%,19.9%,-17.3%,39.5,?,12.2
O=C(c1cc(=O)c2ccccc2o1)N1CCCc2ccccc21,?,3.1%,-8.1%,6.9,-1.7%,14.6
O=C(c1ccc(S(=O)(=O)N2CCOCC2)cc1)N1CCCc2ccccc21,?,0.9%,21.2%,15.1,1.4%,22.2*
O=C(CSCc1cccc(F)c1)N1CCN(c2ccccc2)CC1,?,-1.6%,-14.6%,83.1*,103.3%,40.6*
CC(C)Oc1ccc(/C(O)=C2/C(=O)C(=O)N(Cc3cccnc3)C2c2ccco2)cc1 (configuration not stated),97.5%,15.1%,3.3%,72.4*,9.4%,62.0*
CCCc1cc2c(=O)c(-c3nc4ccccc4s3)c(COCC(=O)O)oc2cc1O,15.4%,-24.8%,nt,95.1*,24.3%,43.4*
CC1=C(CO)C(=O)OC([C@@H](C)C2CC[C@H]3C4C[C@H]5O[C@]56[C@@H](O)C=CC(=O)[C@]6(C)C4CC[C@]23C)C1 (some centres not stated),10.3%,1.5%,-2.0%,-8.6,8.28µM*,-8.7
CCCCOC(=O)c1ccc(N)cc1,38.6%,0.0%,-9.5%,63.1*,60.3%,14.9*
CN(C)S(=O)(=O)c1cc(NC(=O)c2cc(=O)c3ccccc3o2)ccc1Cl,?,-1.7%,22.0%,34.5*,10.4µM*,30.9*
O=C(C1=C(O)C(=O)N(CCc2ccccc2)C1c1cccnc1)c1ccco1 (configuration not stated),-4.6%,-10.4%,-13.9%,3.1,6.57µM*,-2.0
O=C(Nc1cccnc1)c1cnn2c(C(F)F)cc(C3CC3)nc12,nt,2.7%,-41.3%,15.3,8.2%,-0.6
COC(=O)c1cccc(NC(=O)c2ccccc2)c1,39.5%,-0.9%,-43.1%,50.3*,38.1%,29.1*
SMILES,Pf growth 96h,Giardia FBPA inh,NS1 function inh,Shiga toxin inh,Pf growth 48h,Cycloheximide cs
O=C(CCCOc1ccccc1)N1CCN(C(=O)c2ccco2)CC1,nt,7.1%,-4.3%,87.5*,15.5%,21.1*
Cc1ccc(S(=O)(=O)NC2CCSC2=O)cc1C (configuration not stated),-1.5%,nt,nt,nt,13.2%,nt
CC(C)COc1ccc(-c2nnc(-c3ccncc3)o2)cc1,20.3%,8.4%,-4.1%,110.8*,110.2%,37.6*
Cc1cccc(CCNC(=O)c2cc(S(=O)(=O)N3CCCCC3)c[nH]2)c1,?,7.8%,-2.6%,2.6,?,0.6
COC(=O)c1ccc(Nc2nnc(-c3ccc(C)c(S(=O)(=O)NCC4CCCO4)c3)c3ccccc23)cc1 (configuration not stated),?,4.5%,-46.2%,-1.6,7.38µM*,-0.7
CCC(C)N1C(=O)CN(C2CCCCCC2)C(=O)C1c1ccccc1F (configuration not stated),?,3.7%,nt,-7.0,-26.7%,6.6
O=C(CS(=O)(=O)c1ccccc1)Nc1nc2ccccc2s1,-6.1%,9.4%,7.1%,22.5,40.3%,25.2*
O=C(CSc1nc2ccc(Cl)cc2[nH]1)c1ccc2c(c1)OCO2,13.1µM*,?,-49.6%,11.0,11.7µM*,17.1
Cn1c(N)c(C(=O)COC(=O)CNC(=O)c2ccccc2Cl)c(=O)n(C)c1=O,-9.6%,nt,nt,nt,?,nt
COc1ccccc1C1NC(=O)NC(C)=C1C(=O)OC1CCCCC1 (configuration not stated),16.4%,8.8%,4.0%,-10.2,-4.1%,3.9
COc1ccc(O[C@H]2C=C[C@@H](c3ccccc3)O[C@@H]2COC(=O)CC/C(C)=N/O[C@H](C)c2cn([C@@H]3COC[C@H]3O)nn2)cc1,?,-10.4%,-6.4%,-7.1,14.7µM*,-4.1
O=c1c2ccccc2nc(-c2ccccc2)n1CCCN1CCOCC1,nt,2.2%,-9.8%,31.3,-2.9%,-2.7
COc1ccc2nc(SC(C)C(=O)NC3CCCC3)[nH]c2c1 (configuration not stated),-13.3%,nt,nt,nt,?,nt
Cn1ncc(Br)c1NC(=O)CSc1ccc(Cl)cc1,27.1%,0.1%,-4.2%,32.4,-0.1%,0.7
O=C(c1ccc(CS(=O)c2cccc(Cl)c2)o1)N1CCN(C2CCCCC2)CC1 (configuration not stated),?,nt,-2.3%,-1.5,3.0%,-6.7
CN[C@@H]1C[C@@H](c2ccc(Cl)c(Cl)c2)c2ccccc21,13.5µM*,-5.8%,-43.1%,-10.7,15.1µM*,-2.5
CN(C)CCNc1ccccn1,nt,nt,-3.1%,nt,nt,nt
CCOc1ccc(NC(=O)c2sc3nc4n(c(=O)c3c2C)CCC4)cc1,?,4.0%,0.4%,13.3,-0.7%,5.3
COc1ccccc1C(=O)NCc1ccc2c(c1)OCO2,0.0%,-5.7%,-14.5%,16.6,5.6%,16.3
COc1cc(/C=N/NC(=O)c2cccc([N+](=O)[O-])c2)ccc1OC(=O)c1ccco1,27.4%,-7.1%,nt,40.2*,-10.4%,7.2
CCc1ccc(CNCCNCC(C)O)cc1 (configuration not stated),42.8%,-6.8%,8.7%,-21.2,-4.3%,4.0
